Bioassay records: PubChem BioAssay, several laboratories
CYP2C19 inhib = blocks human cytochrome P450 2C19; CYP2C19 Supersomes, luciferin-H EGE luminescence, 30 min; AID 778; inhibition, % at 5 µM; 96,000 tested, 21% active; P33261;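 active means CYP2C19 inhibition above a set limit at 5 µM in the primary screen, cut at about 50% in these data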;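 further: plate controls were negative control wells for no effect and 2.5 mM tranylcypromine positive control for full effect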
Target sequence (P33261 whole entry, looked up): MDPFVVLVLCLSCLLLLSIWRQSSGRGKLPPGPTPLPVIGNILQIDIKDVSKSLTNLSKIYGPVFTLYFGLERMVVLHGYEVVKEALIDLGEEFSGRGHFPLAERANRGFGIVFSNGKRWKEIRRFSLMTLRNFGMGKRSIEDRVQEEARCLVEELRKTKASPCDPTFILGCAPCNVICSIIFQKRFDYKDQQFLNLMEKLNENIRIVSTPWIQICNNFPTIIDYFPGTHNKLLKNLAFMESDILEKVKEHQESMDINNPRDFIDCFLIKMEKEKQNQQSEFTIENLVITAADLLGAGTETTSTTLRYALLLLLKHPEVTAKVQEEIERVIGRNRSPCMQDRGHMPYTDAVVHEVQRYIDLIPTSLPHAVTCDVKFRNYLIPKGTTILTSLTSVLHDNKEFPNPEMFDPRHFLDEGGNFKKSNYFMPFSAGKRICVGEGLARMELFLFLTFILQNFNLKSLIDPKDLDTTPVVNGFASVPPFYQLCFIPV
CYP2C9 inh = blocks human cytochrome P450 2C9; CYP2C9 Supersomes, luciferin-H conversion, luminescence; inhibition, % at 5 µM; 96,000 tested, 20% active; AID 777;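 active means blocking of liver enzyme CYP2C9 beyond about 50% at 5 µM, limit read from the data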
CYP2C9 activ = activators of human CYP2C9; activation factor at 5 µM; recombinant CYP2C9, luciferin-H conversion, luminescence; hits give high values; factor 1 = untreated enzyme, 0 = blocked; 96,000 tested, 1.4% active;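 active means activation factor of 2 or more for CYP2C9 at a 5 µM dose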;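 further: 0 = sulfaphenazole-blocked wells and 1 = vehicle-only wells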
CYP2C19 activ = increases human CYP2C19 enzyme activity. P33261. recombinant CYP2C19, luciferin-H EGE luminescence; hits give high values; 0 = fully inhibited enzyme, 1 = untreated enzyme. activation factor at 5 µM. 96,000 tested, under 10 active. AID 1025;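 active means activation factor of at least 2 at 5 µM in the primary screen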;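 further: 0 = wells with 2.5 mM tranylcypromine and 1 = vehicle-only wells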
Cav3 T inh = inhibitors of human Cav3.2 T-type calcium channel; O95180; Cav3.2-expressing cells, Fluo-4 calcium fluorescence FDSS; hits give low values; B-score at 10 µM; 100,000 tested, 4% active; AID 449739;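 active means single-dose well whose peak fluorescence ratio is a statistical outlier from its plate by either plate-standardised score or position-corrected B-score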
An asterisk follows results filed as active; · = not tested or not shown. An excerpt weighted towards active compounds, which were near 27% of everything screened.

SMILES	CYP2C19 inhib	CYP2C9 inh	CYP2C9 activ	CYP2C19 activ	Cav3 T inh
CS(=O)(=O)c1ccccc1-c1nc(-c2ccc(C(F)(F)F)cc2)no1	4.6	-208.0	3.1*	1	-0.85
CCOC(=O)N1CCN(C(=O)c2nn(-c3cc(OC)cc(OC)c3)c(=O)c3ccccc23)CC1	63.2*	80.5*	0.2	0.4	·
COc1ccc(CSc2nnnn2C)cc1F	72.4*	-3.4	1	0.3	0.0884
COc1ccccc1CNC(=O)C1=C(C)C(=O)OC12CCC(C)CC2 (stereo not given)	97.9*	72.1*	0.3	0	0.613
O=C(Oc1ccccc1)N1CCN(c2ccc(F)cc2)CC1	84.9*	-7.7	1.1	0.2	-1.74
CC(=O)c1cccc(NC(=O)C2CCCN(S(=O)(=O)c3ccc(F)cc3)C2)c1 (stereo not given)	87.3*	75.9*	0.2	0.1	-2.35
CCOC(=O)CNS(=O)(=O)c1ccc(S(=O)(=O)N2CCCC2)cc1	2.9	14.7	0.9	1	-0.0175
Cc1cc(O)c(C(C)C)cc1NS(=O)(=O)c1ccccc1	86.3*	41.6	0.6	0.1	-2.29
COC(=O)c1ccccc1NC1c2ccccc2C(=O)N1c1cccnc1 (stereo not given)	22.7	45.6	0.5	0.8	0.0555
Cc1ccc(-c2nc(SCC(N)=O)c(C#N)c3c2CCCC3)cc1	64.6*	38.5	0.6	0.4	-0.645
CCOCCCNC(=O)C1c2ccccc2C(=O)N2CCc3ccccc3C12 (stereo not given)	-5.3	14.9	0.9	1.1	0.187
COc1ccc(N2C(=O)CS/C2=C\[N+](=O)[O-])cc1	13.1	5.7	0.9	0.9	-0.0495
CCOc1ccc(Br)cc1/C=N/O	8.5	2.7	1	0.9	-2.32
CCCn1c2ccccc2c2nnc(SCC(=O)OCC)nc21	66.2*	23.9	0.8	0.3	-1.93
CCOC(=O)C1C(C)=CC(=O)CC1c1ccco1 (stereo not given)	31.5	1.7	1	0.7	0.353
CCOc1ccc(N(CC(=O)NCC2CCCO2)S(=O)(=O)c2ccc(OC)c(OC)c2)cc1 (stereo not given)	·	·	·	·	1.74
COCCNC(=O)c1onc(CSc2ccc(C)c(C)c2)c1C(=O)O	32.9	23.6	0.8	0.7	0.0118
CCN1CCc2c(sc3c2c(NCc2ccco2)nc2nnnn23)C1	41.8	52.7*	0.5	0.6	0.564
COc1ccc(-c2nnc(N3CCCCC3)c3ccccc23)cc1	42.0	32.7	0.7	0.6	-4.56*
COc1cc(C(=O)Nc2cccc3cccnc23)cc(OC)c1OC	35.6	46.0	0.5	0.6	-0.248
CCCn1nnnc1-c1cc(Cl)cc(Cl)c1	15.3	-6.5	1.1	0.8	0.292
O=C(CCn1c(=O)[nH]c2ccccc2c1=O)N1CCN(c2cccc(C(F)(F)F)c2)CC1	67.2*	35.5	0.6	0.3	-0.824
CCCc1nnc(SCC(=O)N2C(C)CCCC2C)n1CC1CCCO1 (stereo not given)	17.5	-0.7	1	0.8	0.0687
O=C(O)CN(c1ccc2c(c1)OCCO2)S(=O)(=O)c1ccccc1	-4.8	-2.0	1	1	-0.0622
CC(C)Oc1cccc(C(=O)Nc2ccccc2N2CCOCC2)c1	37.7	58.7*	0.4	0.6	-1.94
SMILES	CYP2C19 inhib	CYP2C9 inh	CYP2C9 activ	CYP2C19 activ	Cav3 T inh
CCCCNC(=O)c1onc(CSc2ccc(OC)cc2)c1C(=O)O	-11.7	79.8*	0.2	1.1	-0.208
COC(=O)c1ccccc1NC(=S)NC(=O)COc1ccccc1	8.6	17.8	0.8	0.9	-0.443
COc1cccc(-c2nn(C)c3sc(C(=O)NCc4ccc(C)cc4)cc23)c1	25.5	53.7*	0.5	0.7	-2.05
CCOC(=O)C1=C(CC)Nc2ccccc2N=C1NC(=O)Nc1ccc(Cl)c(Cl)c1	58.5*	94.3*	0.1	0.4	-3.82
Cc1ccc(Cl)cc1N1CCN(C(=O)Cc2cn(C)c3ccccc23)CC1	52.8*	-26.4	1.3	0.5	-1.5
COC(=O)c1ccccc1NC(=O)CSc1nc(N)cc(N)n1	34.3	5.6	0.9	0.7	1.05
CC(C)CC(=O)NCCNC(=O)c1cc(OCC(F)(F)F)ccc1OCC(F)(F)F	4.0	87.2*	0.1	1	0.265
Cc1ccc(N2CC(C(=O)NCc3ccccn3)CC2=O)cc1 (stereo not given)	17.0	25.6	0.7	0.8	0.636
Cc1c(Br)c([N+](=O)[O-])nn1CC(=O)NCc1ccccn1	-2.1	-2.8	1	1	0.518
CCCC(C(=O)Nc1nccs1)c1ccccc1 (stereo not given)	54.2*	48.3	0.5	0.5	-2.75
Cc1cccc(NC(=S)N2CCC(N(C)CC3CCCO3)CC2)c1C (stereo not given)	-15.7	-9.3	1.1	1.2	1.21
CN1CCN(C(=O)c2ccc3c(c2)OCCO3)CC1	·	·	·	·	-0.532
CCOc1ccc2nc(NS(C)(=O)=O)sc2c1	-0.9	28.9	0.7	1	-0.759
CCCCNC(=O)Nc1cc(C(=O)OC)ccc1Cl	22.7	-11.1	1.1	0.8	-3.57
O=C(O)c1ccccc1NS(=O)(=O)c1cccc(C(F)(F)F)c1	60.5*	51.3*	0.5	0.4	-1.34
Cc1onc(-c2c(Cl)cccc2Cl)c1C(=O)NCc1ccco1	89.3*	80.9*	0.2	0.1	-0.00598
Cc1ccc(C)c(OCC(=O)Nc2nc3ccc([N+](=O)[O-])cc3s2)c1C	-24.1	-24.9	1.2	1.2	-2.12
Cc1nn(CCC#N)c(NC(=O)c2ccc(Cl)cc2Cl)c1P(=O)(Nc1ccc([N+](=O)[O-])cc1)N1CCOCC1 (stereo not given)	-5.6	11.0	0.9	1.1	-0.112
Cc1cc(C)c(C#N)c(N2CCN(CCOc3ccc(Cl)cc3)CC2)n1	16.2	21.6	0.8	0.8	-2.24
COc1cc(C2NC(=O)NC(C)=C2C(=O)OC(C)C)ccc1OC(=O)c1ccco1 (stereo not given)	·	·	·	·	-0.373
Cc1ccc(NC(=O)N2CCCC2C(=O)NCCc2ccccc2)cc1 (stereo not given)	26.4	14.4	0.9	0.7	0.115
CNCc1ccccc1Sc1ccc(OC)c(OC)c1	57.7*	20.4	0.8	0.4	1.49
CCN1CCN(C(=S)c2ccc(OCC(=O)N3CCOCC3)cc2)CC1	5.7	-1.3	1	0.9	0.0284
N#CC1=C2SCC(O)(c3ccccc3)N2C(=O)CC1c1ccccc1F (stereo not given)	100.3*	98.6*	0	0	-3.73
CC(C)COc1cc(=O)[nH]c(SCC(C)C)n1	-1.3	11.1	0.9	1	-1.96
CCOc1ccc2nc(SC3CC(=O)N(c4ccc(C)cc4)C3=O)sc2c1 (stereo not given)	-3.3	-4.5	1	1	-0.0113
c1ccc(-c2cc(N3CCOCC3)nc3ccccc23)cc1	14.5	22.4	0.8	0.9	-2
CCc1cc2ccc(C)cc2nc1SCC(=O)N1CCN(C(=O)c2ccco2)CC1	65.4*	93.6*	0.1	0.3	-5.1*
CCCOC(=O)c1ccc(NC(=O)CCC(=O)OCC)cc1	64.0*	59.2*	0.4	0.4	-0.327
